Results: PubChem BioAssay (NCI)
The panel holds about 79,000 compounds, 15% with a hit somewhere; the sample as a whole holds those more often. Active and inactive are the calls of the source. No stated cut-off is given here; in the data, active means growth inhibition above about 70%; inactive means the rest.

Assays:
[1] = NCI Yeast Anticancer Drug Screen. Data for the rad52 strain (AID 147);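 further: 0% = growth of vehicle-treated control cultures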; conditions: S. cerevisiae rad52 mutant growth inhibition, active compounds read high
Outline: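 Compounds are applied to a genetically defined yeast strain lacking normal DNA damage repair, and inhibition of growth is expressed relative to cultures given vehicle only.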

[2] = NCI Yeast Anticancer Drug Screen. Data for the wt1 strain (AID 149);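 further: 0% = growth of vehicle-treated wt1 cultures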; conditions: S. cerevisiae wt1 strain (SPY 50644) growth inhibition, active compounds read high
Outline: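 Vehicle-normalised growth inhibition; strain wt1; compound exposure.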

[3] = NCI Yeast Anticancer Drug Screen. Data for the rad50EPP+ strain (AID 151);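 further: 0% = growth of vehicle-treated control cultures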; conditions: S. cerevisiae rad50 mutant strain, active compounds read high
Outline: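 Compounds were applied to the rad50EPP+ yeast strain, which bears a defined DNA repair alteration, and growth inhibition was determined relative to vehicle-treated cultures.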

[4] = NCI Yeast Anticancer Drug Screen. Data for the mgt1 strain (AID 153); conditions: S. cerevisiae mgt1 mutant growth inhibition, active compounds read high
Outline: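 Strain: mgt1 yeast, one of a set carrying defined DNA damage repair or cell cycle control alterations. Compound-treated growth compared with vehicle.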

[5] = NCI Yeast Anticancer Drug Screen. Data for the rad50 strain (AID 155);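 further: 0% = growth of vehicle-only cultures of the same strain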; conditions: S. cerevisiae rad50 strain growth inhibition, active compounds read high
Outline: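 A DNA repair-deficient yeast mutant serves as the test organism; compound-induced growth inhibition is calculated against vehicle-treated cells.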

[6] = NCI Yeast Anticancer Drug Screen. Data for the mec2-1 strain (AID 157); conditions: S. cerevisiae mec2-1 strain, active compounds read high
Outline: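 Strain: mec2-1 (DNA repair/cell cycle alteration). Compound exposure, then growth measured; inhibition expressed relative to vehicle.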

[7] = NCI Yeast Anticancer Drug Screen. Data for the rad14 strain (AID 159);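 further: 0% = growth of vehicle-treated control cultures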; conditions: S. cerevisiae rad14 strain growth inhibition, active compounds read high
Outline: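 Vehicle-treated cultures served as the baseline for growth inhibition of a DNA repair-mutant yeast strain exposed to each compound.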

[8] = NCI Yeast Anticancer Drug Screen. Data for the sgs1 mgt1 strain (AID 161);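 further: 0% = growth of cultures given vehicle only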; conditions: S. cerevisiae sgs1 mgt1 strain, active compounds read high
Outline: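 Genetically altered yeast, compound exposure, growth inhibition relative to vehicle.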

[9] = NCI Yeast Anticancer Drug Screen. Data for the CLN2oe strain (AID 163);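 further: 0% = growth of vehicle-only control cultures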; conditions: S. cerevisiae CLN2oe strain, active compounds read high
Outline: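 Growth of a genetically modified yeast strain is measured after compound exposure and compared with cultures given vehicle alone.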

[10] = NCI Yeast Anticancer Drug Screen. Data for the cln2 rad14 strain (AID 165);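 further: 0% = growth equal to vehicle treated cultures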; conditions: S. cerevisiae cln2 rad14 strain, active compounds read high
Outline: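 Compounds are applied to the cln2 rad14 yeast strain, and growth is then compared with that of vehicle-treated cultures to give inhibition.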

[11] = NCI Yeast Anticancer Drug Screen. Data for the bub3 strain (AID 167); conditions: S. cerevisiae bub3 mutant strain, active compounds read high
Outline: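 Inhibition values come from growth of compound-treated mutant yeast normalised to vehicle-treated controls.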

[12] = NCI Yeast Anticancer Drug Screen. Data for the wt2 strain (AID 169);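 further: 0% = growth of vehicle-treated yeast cultures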; conditions: S. cerevisiae wt2 strain growth inhibition, active compounds read high
Outline: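 This strain belongs to a panel of yeast strains with defined genetic alterations in DNA damage repair or cell cycle control. Compounds are applied, and growth inhibition is measured against vehicle-treated cultures.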

[13] = NCI Yeast Anticancer Drug Screen. Data for the sgs1 strain (AID 173);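 further: 0% = growth of vehicle-only control cultures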; conditions: S. cerevisiae sgs1 mutant, active compounds read high
Outline: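 Growth of a yeast strain bearing a defined genetic alteration is measured after compound treatment. Inhibition is expressed relative to vehicle-only controls.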

[14] = NCI Yeast Anticancer Drug Screen. Data for the mlh1 rad18 strain (AID 175); conditions: S. cerevisiae mlh1 rad18 strain growth inhibition, active compounds read high
Outline: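 Read-out is yeast growth inhibition, calculated against vehicle-only controls. The compound was applied to a strain engineered with DNA damage repair alterations.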

[15] = NCI Yeast Anticancer Drug Screen. Data for the rad18 strain (AID 177); conditions: S. cerevisiae rad18 mutant growth inhibition, active compounds read high
Outline: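 Growth of the mutant yeast strain after compound exposure, normalised to vehicle-only cultures.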

[16] = at 5.0 µM (retest, dose inferred, filed as 0.5)
[17] = at 50.0 µM (retest, dose inferred, filed as 5.0)

Measured: growth inhibition

Cc1ccnc2c(O)cccc12
inactive: [1]; at 1.2 µM 3% | [2]; at 1.2 µM -5% | [2]; at 3.7 µM 19% | [3]; at 1.2 µM -1% | [4]; at 1.2 µM -8% | [5]; at 1.2 µM 6% | [5]; [16] 24% | [6]; at 1.2 µM 31% | [6]; [16] -1% | [7]; at 1.2 µM 0% | [7]; at 3.7 µM 24% | [9]; at 1.2 µM 24% | [10]; [16] 22% | [11]; at 1.2 µM -6% | [11]; at 3.7 µM 47% | [11]; [16] 41% | [12]; at 1.2 µM -8% | [12]; at 3.7 µM 25% | [13]; at 1.2 µM -13% | [13]; at 3.7 µM 59% | [15]; at 1.2 µM -3% | [15]; at 3.7 µM 60%
active: [1]; at 3.7 µM 96% | [1]; at 11.0 µM 96% | [1]; at 33.0 µM 99% | [1]; at 100.0 µM 99% | [2]; at 11.0 µM 76% | [2]; at 33.0 µM 93% | [2]; at 100.0 µM 98% | [3]; at 3.7 µM 98% | [3]; at 11.0 µM 99% | [3]; at 33.0 µM 99% | [3]; at 100.0 µM 99% | [4]; at 3.7 µM 73% | [4]; at 11.0 µM 91% | [4]; at 33.0 µM 99% | [4]; at 100.0 µM 99% | [5]; at 3.7 µM 97% | [5]; at 11.0 µM 98% | [5]; at 33.0 µM 99% | [5]; [17] 99% | [5]; at 50.0 µM 98.2% | [5]; at 100.0 µM 99% | [6]; at 3.7 µM 98% | [6]; at 11.0 µM 100% | [6]; at 33.0 µM 100% | [6]; [17] 98% | [6]; at 50.0 µM 97.3% | [6]; at 100.0 µM 100% | [7]; at 11.0 µM 83% | [7]; at 33.0 µM 98% | [7]; at 100.0 µM 99% | [8]; [16] 73% | [8]; [17] 99% | [8]; at 50.0 µM 97.8% | [9]; at 3.7 µM 98% | [9]; at 11.0 µM 99% | [9]; at 33.0 µM 100% | [9]; at 100.0 µM 99% | [10]; [17] 96% | [10]; at 50.0 µM 97.5% | [11]; at 11.0 µM 98% | [11]; at 33.0 µM 99% | [11]; [17] 99% | [11]; at 50.0 µM 97.9% | [11]; at 100.0 µM 99% | [12]; at 11.0 µM 80% | [12]; at 33.0 µM 84% | [12]; at 100.0 µM 97% | [13]; at 11.0 µM 98% | [13]; at 33.0 µM 99% | [13]; at 100.0 µM 99% | [14]; [16] 87% | [14]; [17] 99% | [14]; at 50.0 µM 98.7% | [15]; at 11.0 µM 97% | [15]; at 33.0 µM 99% | [15]; at 100.0 µM 99%
